B2AR arrestin ag – qHTS assay of beta-arrestin-biased ligands of beta2-adrenergic receptor: NCGC Sytravon Library Screen; Beta-2 adrenergic receptor (Homo sapiens), P07550; HTLA Tango cells, beta-arrestin recruitment, luciferase luminescence, 18 h; Potency, µM (titrated, usually from 46.1 µM), most hits filed as activators; 44,000 tested, under 10 active; AID 1347077, 2019
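Receptor–beta-arrestin recruitment read by tTA-responsive luciferase: compound titrations (up to 46 µM) incubated 18 h with Tango cells, then luminescent substrate 15 min at room temperature. Concentration-response fits classified by r2, efficacy and activity.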
GALC G270D up – A Novel Cell-Based Assay to Identify Small Molecules for B -Galactocerebrosidase; 145M-Twi-hGALC-G270D cells (Twitcher mouse brain line with human GALC G270D), HMU-beta-Gal fluorescence, 48 h; Potency, µM (titrated, usually from 57.5 µM), actives largely listed as activators; 45,000 tested, 0.1% active; AID 1159614, 2016; note: nearly all actives have a fitted effect of over 65% in size
Target sequence (P54803 whole entry G286D): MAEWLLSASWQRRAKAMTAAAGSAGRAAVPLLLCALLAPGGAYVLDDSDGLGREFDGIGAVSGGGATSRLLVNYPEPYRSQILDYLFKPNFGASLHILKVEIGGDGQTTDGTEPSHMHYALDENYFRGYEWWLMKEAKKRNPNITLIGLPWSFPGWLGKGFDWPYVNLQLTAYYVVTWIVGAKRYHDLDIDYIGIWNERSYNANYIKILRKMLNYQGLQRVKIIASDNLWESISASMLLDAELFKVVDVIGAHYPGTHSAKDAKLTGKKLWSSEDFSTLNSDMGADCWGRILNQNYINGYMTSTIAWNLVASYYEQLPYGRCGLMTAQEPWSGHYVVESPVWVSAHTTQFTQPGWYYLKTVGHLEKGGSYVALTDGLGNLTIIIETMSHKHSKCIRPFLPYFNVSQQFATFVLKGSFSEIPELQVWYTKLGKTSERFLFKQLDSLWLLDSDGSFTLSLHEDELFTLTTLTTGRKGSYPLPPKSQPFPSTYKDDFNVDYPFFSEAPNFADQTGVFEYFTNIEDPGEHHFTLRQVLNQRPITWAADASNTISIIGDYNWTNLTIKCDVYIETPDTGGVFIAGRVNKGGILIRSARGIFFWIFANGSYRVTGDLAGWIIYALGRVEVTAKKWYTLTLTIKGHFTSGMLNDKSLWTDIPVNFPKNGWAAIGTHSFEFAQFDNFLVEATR
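Brain-derived Twitcher mouse 145M-Twi cells stably expressing human GALC-G270D or wild-type GALC, treated live, then residual GALC activity read by fluorescence of HMU-b-Gal substrate (0.1 mM final) in citrate-phosphate buffer pH 5.2 with sodium taurocholate. Signal increase indicates enhancement.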
GALK inh – qHTS Assay for Inhibitors of Human Galactokinase (GALK): NCGC Sytravon Library Screen; P51570; recombinant GALK, Kinase-Glo ATP luminescence, 1 h; Potency, µM (top dose mostly 57.5 µM), usual class: inhibitors; 44,000 tested, under 10 active; AID 1347072, 2019
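Human GALK (5 nM) was incubated with 35 uM ATP and 100 uM galactose in 20 mM HEPES pH 8.0 with MgCl2, NaCl, DTT and BSA for 1 h at room temperature. Remaining ATP was measured by Kinase-Glo Plus luminescence.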
DRV1 agonist – qHTS for Agonists of Human Resolvin D1 Receptor DRV1 | CHO-K1 GPR32 beta-arrestin PathHunter luminescence, 90 min; zero percent set by DMSO-only wells | activation, % at 76.9 µM | 48,000 tested, 2.5% active;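 active = activation of at least 60% and not above a set upper limit, about 1 call in 100 departs from these limits; inconclusive = activation of 40% to 60%, or above that upper limit; inactive = activation under 40%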
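Beta-arrestin recruitment read-out: luminescence from complemented beta-Gal in CHO-K1 GPR32 PathHunter cells, measured 1 h after detection reagent at ambient temperature following 90 min compound exposure at 37 °C; DMSO served as basal (EC0) control.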
TSG101-PTAP inh – qHTS Validation Assay for Inhibitors of HIV-1 Budding by Blocking the Interaction of PTAP/TSG101: Sytravon Library Screen. Fluorescence polarization, FITC-PTAP peptide/Tsg101, 20 min. Tumor susceptibility gene 101 protein (Homo sapiens), Q99816. AID 1347069, 2019. 44,000 tested, under 10 active. Potency, µM (series often up to 115 µM), usual class: inhibitors
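Fluorescence polarization binding of Tsg101 binding domain (10 uM final) to FITC-labeled PTAP-motif peptide (50 nM final) in HEPES pH 7.5/NaCl/Tween 20/EDTA/TCEP buffer; 20 min at r.t. Actives by curve class, <25 µM, efficacy <60% inhibition.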
NTMT1 inhibitor – Primary qHTS for Inhibitors of N-terminal methyltransferase 1 (NTMT1): MTaseGlo Assay. N-terminal Xaa-Pro-Lys N-methyltransferase 1 (Homo sapiens), Q9BV86. NTMT1 MTase-Glo SAH luminescence, purified enzyme. Potency, µM (doses to about 114 µM), usual class: inhibitors. 59,000 tested, 2.5% active. AID 1645870, 2021; note: nearly all actives have a fitted effect of over 65% in size
A number is an active result; 0 = inactive; ? = inconclusive; - = no result shown; [ ] = dose if it differs, or a comment. Sampled rows, rich in hits. Any-hit rate of the full collection: about 3.6%. Unless noted, calls come from the whole dose curve; as a rule, active = well fitted curve in the direction sought with a large enough effect; inconclusive = small, poorly fitted or top-dose-only effect, or another doubt; inactive = no such curve, though single readings can be large; an effect the other way counts as inactive or inconclusive.

SMILES	B2AR arrestin ag	GALC G270D up	GALK inh	DRV1 agonist	TSG101-PTAP inh	NTMT1 inhibitor
CC(=O)N1c2ccc(S(=O)(=O)NCC3CCC(C(=O)Nc4cccc(F)c4)CC3)cc2CC1C (stereo not drawn)	0	0	?	64	0	0
CC(C)=CCC/C(C)=C/CO[C@@H]1O[C@H](CO[C@@H]2OC[C@](O)(CO)[C@H]2O)[C@@H](O)[C@H](O)[C@H]1O	-	-	-	-	-	0
Clc1cccc(-c2nc3ccccn3c2Nc2ccc3c(c2)OCCO3)c1	0	0	0	0	0	4µM
CC(C)(CC(=O)OCC(=O)Nc1ccc(F)c(Cl)c1)CC1=NS(=O)(=O)c2ccccc2N1	0	0	0	114.9	0	0
Cc1ccc(CCNC(=O)CN2CCN(Cc3ccc(Cl)cc3)C2=O)cc1	0	0	0	60.1	0	0
CN(c1ccccc1)S(=O)(=O)c1nnc(NC(=O)c2ccco2)s1	0	0	0	92.8	0	0
CC/C(=C(/c1ccc(/C=C/C(=O)O)cc1)c1ccc2[nH]ncc2c1)c1ccc(F)cc1Cl	-	-	-	-	-	31.6µM
COc1ccc(-c2noc(CSc3nc4ccccc4[nH]3)n2)cc1	0	0	0	96	0	0
COc1ccc2cc3cc(C(=O)Nc4cc(C)c(Cl)cc4OC)oc3nc2c1	0	0	0	0	0	0
COc1cc2nc(N3CCN(C(=O)c4ccco4)CC3)nc(N)c2cc1OC	-	0	-	?	-	0
CN(C)C(=O)Nc1ccc(Cl)c(Cl)c1	-	0	-	0	-	0
Cc1ccc([S+](=O)([O-])n2cc(Cc3ccc(-c4ccccc4)cc3)c3ccccc32)cc1	-	-	-	-	-	0
O=C1CCCC2=C1C(c1cccnc1Br)N=C(Nc1nc3ccccc3o1)N2 (stereo not drawn)	-	-	-	-	-	0
O=C(O)c1cc(I)ccc1NC(=O)[C@H](Cc1ccccc1)NCc1ccccc1	-	-	-	-	-	0
CCc1ccc(NC(=O)Cn2c(=O)oc3cc(S(=O)(=O)N4CCCCCC4)ccc32)cc1	0	0	0	0	0	0
Oc1c(I)cc(I)c2cccnc12	-	0	-	0	-	0
CC(C)c1ccc(NC(=O)CCNS(=O)(=O)c2cccc3nsnc23)cc1	0	0	0	75	0	0
CCS(=O)(=O)N1CCc2cc(C(=O)Nc3cc(C)cc(C)c3)ccc21	0	0	0	0	0	0
Cc1cncc2cccc(S(=O)(=O)N3CCCNC[C@@H]3C)c12	-	-	-	-	-	79µM
Cc1cccc(CS(=O)(=O)c2ncc(Cl)c(C(=O)Nc3nc4ccc(F)cc4s3)n2)c1	0	0	0	0	0	0
CCC1CCc2nc3sc(C(=O)Nc4ccc(F)c(F)c4)c(N)c3cc2C1 (stereo not drawn)	0	0	0	0	0	?
C[C@@H]1CCC2C(C)(C)[C@H](O)CC[C@]2(C)[C@@]12Cc1c(O)cc3c(c1O2)CNC3=O (stereo partly drawn)	-	-	-	-	-	0
CCOC(=O)c1c(Nc2ccc(O)cc2)nnc(-c2ccccc2)c1-c1ccccc1	0	0	0	65.9	0	0
CCOC(=O)c1cc(-c2ccccc2)n(CC(=O)NC(C)c2ccccc2)c1C (stereo not drawn)	0	0	0	0	0	0
COc1ccccc1CNC(=O)Cn1c(=O)ccc2cc(S(=O)(=O)N3CCC(C)CC3)ccc21	0	0	0	0	0	0
SMILES	B2AR arrestin ag	GALC G270D up	GALK inh	DRV1 agonist	TSG101-PTAP inh	NTMT1 inhibitor
Cc1oc2ncnc(N3CCCCC3)c2c1C(=O)Nc1cccc(F)c1	0	0	0	0	0	0
Cc1ccc(CNS(=O)(=O)c2ccc3[nH]c4c(c3c2)CCCC4)cc1	0	0	0	72	0	0
Cc1cc(N[S+](=O)([O-])c2ccc(NC(=O)Cc3ccc(F)c(C)c3)cc2)no1	-	-	-	-	-	0
Cc1ccccc1C(=O)Nc1cc2c(cc1N1CCCCC1)n(C)c(=O)n2C	0	-	0	?	0	-
NS(=O)(=O)c1ccc(Cc2c(-c3cccc(-c4ccccc4)c3)nn(-c3nc(C(=O)O)cs3)c2CC2CC2)cc1	-	-	-	-	-	44.7µM
Cc1ccc(N=C2NC(=O)CC(C(=O)Nc3cc(C(F)(F)F)ccc3Cl)S2)cc1 (stereo not drawn)	0	0	0	80	0	0
Clc1cccc(-n2ncc3c(NC4CCCCC4)ncnc32)c1	0	0	0	109	0	?
O=C(Nc1ccc(F)c(C(F)(F)F)c1)Nc1nnc(-c2ccncc2)o1	-	-	-	-	-	0
